Drawing on publication PMC10726135, “HNF4α isoforms regulate the circadian balance between carbohydrate and lipid metabolism in the liver”, this text covers binding signal for 48 sequences.

In all, about 18,000 sequences were measured (“log2 normalized intensity”: median about 0.36, highest 2% from about 7.3 on). This is one part of a sample in which the highest values are shown more often than they occur.

In the experiment the target is T1, HNF4alpha8 (COS-7 nuclear extract) (Homo sapiens, UniProt P41235-5 1-452).
T1 sequence: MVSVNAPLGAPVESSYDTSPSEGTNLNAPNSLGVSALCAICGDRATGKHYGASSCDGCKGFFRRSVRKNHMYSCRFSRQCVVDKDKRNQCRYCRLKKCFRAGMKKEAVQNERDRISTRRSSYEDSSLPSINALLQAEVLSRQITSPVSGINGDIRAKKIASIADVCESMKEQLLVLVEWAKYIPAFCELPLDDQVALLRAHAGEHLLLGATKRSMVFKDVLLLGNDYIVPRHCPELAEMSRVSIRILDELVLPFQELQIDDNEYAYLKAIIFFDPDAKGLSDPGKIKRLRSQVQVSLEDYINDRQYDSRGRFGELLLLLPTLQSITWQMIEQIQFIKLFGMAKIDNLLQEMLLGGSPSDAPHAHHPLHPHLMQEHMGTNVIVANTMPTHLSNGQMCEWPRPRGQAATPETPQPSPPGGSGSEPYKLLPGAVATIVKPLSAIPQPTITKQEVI
In words: protein-binding microarray; COS-7 nuclear extract on double-stranded Agilent 4x180k PBM; binding buffer, salt, pH and temperature not given in the material; high values mean tight binding. Particulars: chain copies: 2; label: 3' end of strand 1 on the slide; dsDNA, one strand shown. The method, boiled down:
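The binding signal is Agilent software's gProcessedSignal after background correction and normalization. Arrays were a custom Agilent SurePrint G3 4x180k design of double-stranded ~60-nt oligonucleotides with ~44,000 test sequences in quadruplicate, probed with nuclear extracts of COS-7 cells transiently expressing a human HNF4α isoform. Scans were made at 2-µm resolution on an Agilent G2565CA scanner.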
With “AAGTGCGTCCTGTGGCAAAGGTGAATGACCGCCTAGGGAGATTAGAGTATCGGTCGA”, the binding signal is 2.99 log2 normalized intensity.

In the case of “CTGAGGAAGTGCTGACCTTTGGTCTAAACCGCCTAGGGAGATTAGAGTATCGGTCGA”, the binding signal worked out at 6.93 log2 normalized intensity.

“TTGACCTTCTCTGTTAACCCTTTGCAGCCCGCCTAGGGAGATTAGAGTATCGGTCGA”: the binding signal was 2.91 log2 normalized intensity.

As for “CTATCTGCCTGCAGGAGAGAGCAAAGTCCAGCCTAGGGAGATTAGAGTATCGGTCGA”, the binding signal came out at 8.21 log2 normalized intensity.

Regarding “GCAAGCTTGACCTTTGATCCAGGCTCAGTGGCCTAGGGAGATTAGAGTATCGGTCGA”, the binding signal was 8.22 log2 normalized intensity.

Consider “AGTATTACCATGTCCTGTGATTAAGGTCAAGCCTAGGGAGATTAGAGTATCGGTCGA”, for which the binding signal was 2.96 log2 normalized intensity.

Regarding “AGCTGACGCCCCACCCCCTCCACCCCTGCCGCCTAGGGAGATTAGAGTATCGGTCGA”, the binding signal was 6.68 log2 normalized intensity.

In the case of “CGCCCCCAACGGGCCACGCCCTGCACCCTAGCCTAGGGAGATTAGAGTATCGGTCGA”, the binding signal turned out to be 4.07 log2 normalized intensity.

Consider “AGGAGTGTCTTTCTCCTTGAACACAGTGTTGCCTAGGGAGATTAGAGTATCGGTCGA”, for which the binding signal stood at 1.24 log2 normalized intensity.

As to “ACACCTTTTCTAGCTGAGTTGACCTGTGTTGCCTAGGGAGATTAGAGTATCGGTCGA”, the binding signal came to 4.51 log2 normalized intensity.

For the sequence “ACCCACCCACACCTCCCCTTTGTTTAACTTGCCTAGGGAGATTAGAGTATCGGTCGA”, the binding signal is 2.79 log2 normalized intensity.

With “TGATTACCCTTATCTTATCTCCTGCTAAATGCCTAGGGAGATTAGAGTATCGGTCGA”, the binding signal is -0.759 log2 normalized intensity.

“CTAGGCAATCCCATGACCTTTGTACTAATGGCCTAGGGAGATTAGAGTATCGGTCGA”: the binding signal came out at 8.3 log2 normalized intensity.

“TAAGATACGAAGGGTTTAAAGGGCAGAAGAGCCTAGGGAGATTAGAGTATCGGTCGA”: the binding signal is 2.39 log2 normalized intensity.

Turning to “TTTGCCAAAGCATAGCAAGAGTGACCTTTGGCCTAGGGAGATTAGAGTATCGGTCGA”, the binding signal worked out at 7.18 log2 normalized intensity.

Turning to “GCCTAAGCAGGGCTAGACTTTAACCCCCTTGCCTAGGGAGATTAGAGTATCGGTCGA”, the binding signal came to 6.24 log2 normalized intensity.

“CTCCAAACATCTTTGGTATGGACTGATATTGCCTAGGGAGATTAGAGTATCGGTCGA”: the binding signal is 1.85 log2 normalized intensity.

For the sequence “AGAAGTTGGACTTTGTACATTCCAAATACGGCCTAGGGAGATTAGAGTATCGGTCGA”, the binding signal was determined as 7.64 log2 normalized intensity.

As for “GCCCCAGCTCGCTCAGCTGGTTGCCCCTTTGCCTAGGGAGATTAGAGTATCGGTCGA”, the binding signal was found to be 4.47 log2 normalized intensity.

In the case of “CAAAGCATAGCAAGAGTGACCTTTGCTCCAGCCTAGGGAGATTAGAGTATCGGTCGA”, the binding signal worked out at 9 log2 normalized intensity.

In the case of “ATGGTGACCATGTGATGTGAAGAGTGTGGAGCCTAGGGAGATTAGAGTATCGGTCGA”, the binding signal was 1.31 log2 normalized intensity.

As to “CCAGTGAGACCCATTTTGGACTTTGACCTCGCCTAGGGAGATTAGAGTATCGGTCGA”, the binding signal was 11.8 log2 normalized intensity.

For “TGCACTTTGACCGCTCATTTGATCCTCACAGCCTAGGGAGATTAGAGTATCGGTCGA”, the binding signal is 4.61 log2 normalized intensity.

As for “GCTAAAAGTTGAATTCTTGACTTTGGACTTGCCTAGGGAGATTAGAGTATCGGTCGA”, the binding signal stood at 6.55 log2 normalized intensity.

As to “AGGGCAAAGGTCACCAGCTAAGCTGTTACTGCCTAGGGAGATTAGAGTATCGGTCGA”, the binding signal was found to be 5.83 log2 normalized intensity.

Turning to “TTTGGACTTTGGACTTGGGACTTTCGAGTTGCCTAGGGAGATTAGAGTATCGGTCGA”, the binding signal came out at 8.22 log2 normalized intensity.

Turning to “AGGCCAAACAAAAATATGGACTTTGGAATTGCCTAGGGAGATTAGAGTATCGGTCGA”, the binding signal was determined as 8.4 log2 normalized intensity.

On to “AATACTCCAGTCATTGTACAAACACATACCGCCTAGGGAGATTAGAGTATCGGTCGA”, for which the binding signal was found to be -0.533 log2 normalized intensity.

For “CCAGAGCCTCCAAAGTCCGCTTGCCTGAGGGCCTAGGGAGATTAGAGTATCGGTCGA”, the binding signal worked out at -0.939 log2 normalized intensity.

In the case of “TTTCTCTTTTGACCTTTGGACTTTCACATTGCCTAGGGAGATTAGAGTATCGGTCGA”, the binding signal came to 11 log2 normalized intensity.

Consider “AAACATCAAGGAAGAGAACTCCCTATCCCCGCCTAGGGAGATTAGAGTATCGGTCGA”, for which the binding signal turned out to be 1.36 log2 normalized intensity.

In the case of “CCTGAGAGGCCAGTTTGACCTTTGCATTCTGCCTAGGGAGATTAGAGTATCGGTCGA”, the binding signal is 8.31 log2 normalized intensity.

Regarding “CTGAAGAATTTGGACTTTGCACTAAAAGCCGCCTAGGGAGATTAGAGTATCGGTCGA”, the binding signal was 7.57 log2 normalized intensity.

For “CTTTGACCTCAGAGAGCCGGAAACTCCACCGCCTAGGGAGATTAGAGTATCGGTCGA”, the binding signal stood at -0.861 log2 normalized intensity.

On to “AGCTGACCCCAAAACCCCCAAAGGTGAGTAGCCTAGGGAGATTAGAGTATCGGTCGA”, for which the binding signal is 4.29 log2 normalized intensity.

On to “AACCCCTTTTCAATTCCTTATCTCGTTCTGGCCTAGGGAGATTAGAGTATCGGTCGA”, for which the binding signal came to 0.721 log2 normalized intensity.

On to “TCAGAGCTTGAAAAGTCTTTCTGCCAAAGTGCCTAGGGAGATTAGAGTATCGGTCGA”, for which the binding signal is 0.513 log2 normalized intensity.

For the sequence “TTGAGCTGGATGACCTTTGTCCTGGCACAAGCCTAGGGAGATTAGAGTATCGGTCGA”, the binding signal is 8 log2 normalized intensity.

On to “TTGACCTTTATACCTGTACGTTACTCTGTAGCCTAGGGAGATTAGAGTATCGGTCGA”, for which the binding signal was determined as 4.37 log2 normalized intensity.

In the case of “CTCGGCATCATGCCCTTTGGCCCCCAGAGCGCCTAGGGAGATTAGAGTATCGGTCGA”, the binding signal was determined as 7.18 log2 normalized intensity.

Regarding “GAACTGAAAGAGACCTTTGACATCACCTAAGCCTAGGGAGATTAGAGTATCGGTCGA”, the binding signal was 2.77 log2 normalized intensity.

In the case of “TTCACAGAGCAAGGGTCCAGATTAGAGCACGCCTAGGGAGATTAGAGTATCGGTCGA”, the binding signal was 2.52 log2 normalized intensity.

With “CCCCCTATCCCAAGACATCAATTAACTTGTGCCTAGGGAGATTAGAGTATCGGTCGA”, the binding signal worked out at 3.09 log2 normalized intensity.

As to “TCTCGGTCAAACCTTTGACCCTTTATAATCGCCTAGGGAGATTAGAGTATCGGTCGA”, the binding signal was 6.91 log2 normalized intensity.

Turning to “TGCCATGATAAGCAGTGTGGACTTTTTCCTGCCTAGGGAGATTAGAGTATCGGTCGA”, the binding signal was determined as 3.69 log2 normalized intensity.

With “AGGCAGTCTGTTGACCTTTGGCCAAGGGCAGCCTAGGGAGATTAGAGTATCGGTCGA”, the binding signal was determined as 8.19 log2 normalized intensity.

Regarding “GGAATGACCTTTGATATTTGTGCCTAGTGGGCCTAGGGAGATTAGAGTATCGGTCGA”, the binding signal stood at 5.39 log2 normalized intensity.

Consider “AGATTCGGTGAGGGATTGTTTAGGTACAAAGCCTAGGGAGATTAGAGTATCGGTCGA”, for which the binding signal was found to be 1.25 log2 normalized intensity.
